Screening results (PubChem)
PLK1 PBD block: qHTS for Inhibitors of PLK1-PDB (polo-like kinase 1 - polo-box domain): Primary Screen; Serine/threonine-protein kinase PLK1 (Homo sapiens), P53350; Plk1 PBD binding of FITC phosphopeptide, fluorescence polarization; Potency, µM, without a hit: max response, negative = inhibition, hits mostly inhibitors; 360,000 compounds, 2.8% hits; note: potency is the fitted concentration of half-maximal effect; series mostly up to about 57 µM; % is set by controls: 0 for no effect and ±100 for the full control effect; nearly all actives have a fitted effect of over 65% in size
BAZ2B block: qHTS Assay for Inhibitors of BAZ2B; AID 504333, 2011; 360,000 compounds, 4.4% hits; AlphaScreen BAZ2B-H3K14Ac peptide displacement; Potency, µM (doses to about 114 µM), without a hit: at the highest dose activity change, negative = inhibition, actives largely listed as inhibitors; Bromodomain adjacent to zinc finger domain protein 2B (Homo sapiens), Q9UIF8; note: potency is the fitted concentration of half-maximal effect; % is set by controls: 0 for no effect and ±100 for the full control effect; nearly all actives have a fitted effect of over 60% in size
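BAZ2B (50 nM) with biotin-H3(5-23)K14Ac peptide (50 nM) in PBS pH 7.4, 0.01% Tween-20, preformed 30 min, then compound 30 min at room temperature; top concentration 110uM. AlphaScreen streptavidin donor/nickel chelate acceptor beads (10 ug/mL final), 20 min dark, signal read.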
HP1b binding inh: HTS for Inhibitors of HP1-beta Chromodomain Interactions with Methylated Histone Tails | 390,000 compounds, 0.56% hits | Potency, µM (top dose mostly 114 µM), for the others: at the top dose activity change, negative = inhibition, hits mostly inhibitors | Chromobox protein homolog 1 (Homo sapiens), P83916 | AlphaScreen HP1-beta / biotin-H3K9me3 peptide binding | AID 540317, 2011; note: potency is the fitted concentration of half-maximal effect; nearly all actives have a fitted effect of over 70% in size
Target sequence (P83916 whole entry, looked up): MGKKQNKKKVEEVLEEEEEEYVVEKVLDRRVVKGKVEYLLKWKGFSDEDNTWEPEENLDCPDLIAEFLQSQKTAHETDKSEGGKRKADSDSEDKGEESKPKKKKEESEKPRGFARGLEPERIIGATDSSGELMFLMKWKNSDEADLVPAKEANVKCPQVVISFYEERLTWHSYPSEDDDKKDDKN
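AlphaScreen: HP1-beta (50 nM) preformed 30 min with biotin-H3(1-18)K9me3 peptide (50 nM) in PBS pH 7.4, 0.01% Tween-20. Compound added for 30 min at RT, then streptavidin donor/nickel chelate acceptor beads (10 ug/mL) for 30 min.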
PI5P4K alpha inh: qHTS for Inhibitors of phosphatidylinositol 5-phosphate 4-kinase (PI5P4K); max response, %; PI5P4Kalpha enzyme, ADP-Glo luminescence, 60 min; stronger effect = lower value; Phosphatidylinositol 5-phosphate 4-kinase type-2 alpha (Homo sapiens), P48426; 330,000 compounds, 1.2% hits; active = max response of -50% or lower; inconclusive = between -30% and -50%; inactive = -30% or higher; note: value at the top dose of about 77 µM; % is set by controls: 0 for no effect and ±100 for the full control effect
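Luminescence from ADP-Glo served as readout of PI5P4Kalpha activity in a qHTS format. Reaction: enzyme, substrate, compound, ATP at 5 microM final, 60 min at RT.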
G9a block: qHTS Assay for Inhibitors of Histone Lysine Methyltransferase G9a. Potency, µM (top dose mostly 102 µM), without a hit: top-dose activity, negative = inhibition, usual class: inhibitors. G9a H3K9 monomethylation, AlphaScreen, 2 h. Histone-lysine N-methyltransferase EHMT2 (Homo sapiens), Q96KQ7. 350,000 compounds, 8.8% hits. AID 504332, 2011; note: potency is the fitted concentration of half-maximal effect; % is set by controls: 0 for no effect and ±100 for the full control effect; nearly all actives have a fitted effect of over 75% in size
Target sequence (Q96KQ7 913-1193 limits assumed): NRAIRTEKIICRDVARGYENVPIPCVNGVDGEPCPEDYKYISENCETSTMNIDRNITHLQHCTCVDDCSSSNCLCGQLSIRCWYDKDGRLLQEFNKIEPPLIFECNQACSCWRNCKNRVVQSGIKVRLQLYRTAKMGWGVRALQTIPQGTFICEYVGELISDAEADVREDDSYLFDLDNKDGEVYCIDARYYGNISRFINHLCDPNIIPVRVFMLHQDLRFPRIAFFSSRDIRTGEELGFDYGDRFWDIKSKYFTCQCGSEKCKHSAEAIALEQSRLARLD
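Step 1: enzyme (final 20 nM) with compound, 15 min RT. Step 2: substrate peptide 500 nM and SAM 20 uM, 2 h RT. Step 3: anti-H3K9me1 antibody and AlphaScreen beads, 10 min, then plate read.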
JMJD2A Tudor: qHTS Assay for Inhibitors of JMJD2A-Tudor Domain | AlphaScreen JMJD2A-Tudor / H3K4me3 peptide binding | Potency, µM (top dose mostly 114 µM), for inactives: at the top dose activity change, negative = inhibition, usual class: inhibitors | 390,000 compounds, 4.4% hits | AID 504339, 2011; note: potency is the fitted concentration of half-maximal effect; % is set by controls: 0 for no effect and ±100 for the full control effect; nearly all actives have a fitted effect of over 50% in size
An asterisk follows results filed as active; ? = inconclusive; . = no result shown; [ ] = dose if it differs, or a comment. Most compounds without a hit are left out; they make up all but 12% or so of the library. Unless noted, calls come from the whole dose curve; as a rule, active = well fitted curve in the direction sought with a large enough effect; inconclusive = small, poorly fitted or top-dose-only effect, or another doubt; inactive = no such curve, though single readings can be large; an effect the other way counts as inactive or inconclusive.

SMILES	PLK1 PBD block	BAZ2B block	HP1b binding inh	PI5P4K alpha inh	G9a block	JMJD2A Tudor
CCCOc1cccc(C2C(C(=O)c3ccc(C)o3)=C(O)C(=O)N2c2nc(C)c(C(C)=O)s2)c1 (stereo unspecified)	?	56.2µM*	8.5%	-19.9	15.8µM*	-26.5%
COc1ccc(C(=O)NC2CCc3ccccc32)cc1OC1CCN(C(C)C)CC1 (stereo unspecified)	1.8%	-9.8%	36.8%	-1.4	39.9%	0.0%
COC(=O)c1ccc(NC(=O)CCc2c(C)nc3c(c(C)nn3C(C)(C)C)c2C)cc1	.	-21.8%	42.4%	.	13.8%[59 µM]	-1.7%
Cc1cc(C)cc(-n2cccc2/C=C2/C(=N)N3C(=NC2=O)SN=C3S(C)(=O)=O)c1	-11.9%	56.2µM*	-18.8%	?	?	?
C=CCn1c(Cc2cccs2)nnc1SCC(=O)NCc1ccco1	-22.0%	?	18.8%	-7.4	44.7µM*	?
Brc1cc2c(cc1CSc1ncccn1)OCO2	-16.6%	41.6%	108.5%	8.6	23.3%	51.2%
Cc1ccc(-c2csc(N3CCC[C@@H]3C(=O)NCCn3c(-c4ccncc4)nc4ccccc43)n2)cc1	-19.8%	44.7µM*	-19.3%	0.1	44.7µM*	?
COc1ccc(C2/C(=C(/O)c3ccccc3)C(=O)C(=O)N2CCO)cc1 (stereo unspecified)	-6.2%	7.5%	11.2%	-1.5	44.7µM*	-24.0%
O=C(CSc1n[nH]c(-c2ccccc2)n1)N1CCOCC1	-5.4%	?	24.0%	2.9	2.8%	2.1%
Cc1ccc(-n2c(SCC(=O)OC(C)C)nnc2-c2ccccn2)cc1	-5.4%	50.1µM*	17.8%	.	-7.8%[59 µM]	50.1µM*
CC(=O)Oc1c(C)c(C)c2c(c1C)CC[C@@](C)(CCC[C@H](C)CCC[C@H](C)CCCC(C)C)O2	-16.6%	-3.1%	18.1%	-2.7	-19.4%[59 µM]	-12.2%
CN(C)S(=O)(=O)c1ccc(C(=O)NCc2ccc3[nH]c4c(c3c2)CCCC4)cc1	-1.2%	?	-9.6%	5.6	44.7µM*	?
O=C(c1cc(-c2ccc(Cl)cc2)on1)N(Cc1ccc(F)cc1)Cc1ccco1	.	11.0%	63.8%	.	13.0%[59 µM]	4.3%
CC1CCCCC12NC(=O)N(CC(=O)N1CCc3ccccc3C1)C2=O (stereo unspecified)	-3.0%	-4.7%	10.2%	-7.6	?	-6.8%
O=C1c2cccc(Cl)c2C(=O)c2c1cccc2N1CCCC1	-23.4%	.	22.4µM*	4.0	.	?
Cc1ccc(-c2csc3ncnc(SCC(=O)O)c23)cc1	1.1%	-9.4%	17.3%	-70.1*	.	1.8%
CCN(c1ccc(NC(=O)COC(=O)c2cc3ccccc3oc2=O)cc1)C(C)C	-5.1%	31.6µM*	?	-2.5	22.4µM*	28.2µM*
CN1CCC(OC(=O)COc2ccc(Br)cc2)CC1	-5.7%	-10.0%	21.2%	-2.1	44.7µM*	-3.9%
CSc1nc(C)cc(C)c1C#N	2.0%	-18.8%	55.1%	-50.1*	57.4%	15.8%
COc1ccc(NC(=O)COC(=O)Cc2ccccc2[N+](=O)[O-])cc1OC	2.6%	-17.1%	42.3%	-12.7	-4.3%	-9.7%
Cc1cccc(Cl)c1OCCCCn1ccnc1	-10.8%	?	10.2%	.	-19.5%[59 µM]	?
CCn1c(Cc2ccccc2)nnc1SCC(=O)Nc1ccc(N)cc1	-6.3%	-25.3%	23.7%	.	50.1µM*	-24.1%
CC1C2(C)OCC(C#N)(C(=N)O2)C1(C#N)C#N (stereo unspecified)	.	1.3%	.	.	44.7µM*	.
CCc1cc2c(SCC(=O)N3CCCC3=O)ncnc2s1	-13.7%	11.0%	48.9%	-3.1	16.1%[59 µM]	-9.0%
CCOc1ccc2cc(S(=O)(=O)N3CCOCC3)ccc2c1	?	7.7%	9.1%	0.0	4.47µM*	-1.7%
